# Source: PubChem BioAssay AID602293 (National Center for Advancing Translational Sciences (NCATS), 2012)
# Hit rate of the full screen: of about 1,300 compounds, about 30 (2%) were called active. Where a call stands in place of a potency, no number is given. Not shown: some 10% with an inconclusive outcome. Calls come from the whole dose curve; as a rule, active = well fitted inhibition curve with a large enough effect; inconclusive = small, poorly fitted or top-dose-only effect; inactive = flat fitted curve, though single readings scatter. Only a selection was taken, and actives are over-represented in it overall.
# Experiment: qHTS for antagonists of the Thyroid Stimulation Hormone Receptor: Hit Validation in HTRF Activity in a Luteinizing Hormone Receptor Cell Line
# Conditions: LHR-expressing cell line, cAMP HTRF, antagonist mode; series mostly up to 58 µM
# Description: The thyroid-stimulating hormone receptor (TSHR) is a member of the 7 trans-membrane-spanning receptor (7TMR) family of cell surface receptors. TSHR-mediated hyperthyroidism is important in thyroid pathology. The development of small molecule antagonists of TSHR may lead to therapeutic approaches for TSHR-mediated hyperthyroidism caused by constitutively activating mutations or stimulating auto-antibodies associated with Graves' disease. Graves' disease is the leading cause of hyperthyroidism and is caused by autoantibodies that stimulate TSHR (TsAbs) causing thyroid growth and unregulated overproduction of thyroid hormones and existing treatments have liabilities (agranulocytosis). In addition, TSHRs are known to be expressed in multiple extrathyroidal tissues including bone, brain, kidney, testis, fat and cells of the immune system but the role of the TSHR in these tissues is not clear. Therefore, TSHR antagonists/inverse agonists could be used as probes of extrathyroidal TSHR function. Finally, TSHR inverse agonists, which are a subclass of antagonists that inhibit agonist-independent (or basal or constitutive) TSHR signaling, could be used to inhibit TSH-independent signaling in patients with recurrent or metastatic thyroid cancer who are receiving thyroid hormone to suppress TSH.
# In collaboration between scientist from the NCGC and the NIDDK, a miniaturized HTRF high-throughput screen was developed. It's a cell based assay, where an anti cAMP antibody contains a fluorescent cryptate tag (excitation 337 nm; emission 620 nm) and the acceptor is cAMP-d2 (excitation 620 nm; emission 665 nm). When antibody and cAMP-d2 interact and are excited by a 337 nm light, a FRET occurs resulting in emission at 665 nm. The assay is competition between cAMP-d2 and cAMP (from the cell lysate). The homogeneous protocol allows for one step dispense after stimulation that is automation friendly. In order to confirm specificity of the compounds to the TSHR, a confirmatory assay was conducted on a similar family member, the Luteinizing Hormone (LH) receptor, transfected into a HEK 293 cell line, using an orthogonal detection technology to measure cAMP stimulation: antibody-based Homogeneous Time Resolved Fluorescence (HTRF).
# NIH Chemical Genomics Center [NCGC]
# NIH Molecular Libraries Probe Centers Network [MLPCN]
# Assay Provider: Marvin Gershengorn, NIDDK
# Homogeneous Time Resolved Fluorescence (HTRF) cAMP Assay. HEK 293 cells stably transfected with a vector containing the LH receptor and maintained under hygromycin selection were obtained from the laboratory of Dr. Marvin Gershengorn. Compounds were assayed using a HTRF cAMP detection kit (Cisbio) on the LH receptor transfected cell line. Briefly, 750 cells were plated in 2.5 ul/well of complete media (DMEM containing 10 % FCS, and 100 uM RO 20-1724) in 1536 well solid bottom white plates and 23 nl/well compound in DMSO solution or controls was added. Following 30 minute incubation at room temperature, 2.5 ul/well of labeled d2 cAMP and 2.5 ul/well of anti-cAMP antibody (both diluted 1:20 in lysis buffer) were added to each well using a flying reagent dispenser (Aurora Discovery, San Diego) . Plates were measured using the Envision plate reader (PerkinElmer, Boston, MA) with excitation at 330 nm and emissions of 615 nm and 660 nm.
# Potency is the fitted concentration of half-maximal effect.
row,Structure (SMILES),Potency
1,COc1ccc(N2CCN(C(c3nnnn3CCc3ccccc3)C(C)C)CC2)cc1 (configuration not stated),inactive
2,COC(=O)c1ccc(CN2C(=O)NC(Cc3c[nH]c4ccccc34)C2=O)cc1 (configuration not stated),inactive
3,CC1CCN(c2ccccc2NC(=O)c2cc([N+](=O)[O-])ccc2N2CCOCC2)CC1,inactive
4,O=C1NC(=S)S/C1=C\c1ccc2ccccc2c1,inactive
5,COc1ccc(S(=O)(=O)Nc2ccc(C)cc2)cc1N(C)S(=O)(=O)c1ccc(Cl)cc1,inactive
6,COc1ccc(NS(=O)(=O)c2ccc3c(c2)Cc2ccccc2-3)cn1,inactive
7,O=C(Nc1ccccc1Cl)/C(Cl)=C(\Cl)S(=O)c1ccccc1 (configuration not stated),inactive
8,O=C(Nc1cccc(Cl)c1)Nc1ccc(Br)cc1F,inactive
9,O=S1(=O)C=C(Sc2nc3cc(Cl)ccc3o2)c2ccccc21,inactive
10,O=C1C(SCCO)=C(SCCO)C(=O)c2ccccc21,26.9 µM (active)
11,Cc1cccc(N(C(=O)c2nsc(Cl)c2Cl)C(C(=O)NC2CCCC2)c2ccc(O)cc2)c1C (configuration not stated),12 µM (active)
12,COc1cc2sc3ccc(-c4ccc(CN5CCOCC5)cc4)cc3c(=O)c2cc1OC,inactive
13,COc1ccc(CCNC2=C(Cl)C(=O)N(CCc3ccccc3)C2=O)cc1OC,inactive
14,CSc1nnc(C(C)(C)C)c(=O)n1/N=C/c1c(O)ccc2ccccc12,inactive
15,CC1Cc2ccccc2N1C(=O)COC(=O)/C=C/c1ccc(F)cc1 (configuration not stated),inactive
16,COc1cc(/C=N/OCC(=O)NC23CC4CC(CC(C4)C2)C3)ccc1OCc1ccccc1,inactive
17,O=C(Nc1ccc(Cl)c(Cl)c1)Nc1ccccc1O,inactive
18,C/C(=N\Nc1cc(C)nc(-c2ccccc2O)n1)c1ccccc1,inactive
19,O=C(OCCc1cc2ccccc2c(=O)o1)c1ccccc1C(F)(F)F,inactive
20,COc1cccc(NC(=O)Nc2nc(-c3ccc(OC)c(OC)c3)cs2)c1,13.5 µM (active)
21,Cc1nc(NCCc2ccccc2)c(C#N)c(C)c1[N+](=O)[O-],inactive
22,COc1cccc(-c2nc(-c3ccc(NC(=O)c4cccnc4)cc3)no2)c1,inactive
23,CC(Sc1nnc(-c2cccs2)n1Cc1ccccc1)C(=O)NCc1ccc2c(c1)OCO2 (configuration not stated),inactive
24,O=[N+]([O-])c1c(Nc2cccc(O)c2)cc(Cl)c2nonc12,30.1 µM (active)
25,COc1ccc(OC)c(CCNC(=O)Cn2nc(C)c3c(C)n(-c4ccc(C)cc4)nc3c2=O)c1,inactive
26,O=S(=O)(Nc1cc(Cl)ccc1-n1cncn1)c1cc(Br)ccc1Br,inactive

row,Structure (SMILES),Potency
1,Cc1c(Cl)sn(-c2ccc(Cl)cc2)c1=O,inactive
2,CCC1CCCCN1S(=O)(=O)c1ccc(NC(=O)c2nc(S(C)(=O)=O)ncc2Cl)cc1 (configuration not stated),30.1 µM (active)
3,Clc1ccc(CSc2nnc(CNc3cccc(Cl)c3)o2)cc1,inactive
4,CN(c1cccc(NC(=O)c2ccc(Cl)c(S(=O)(=O)Nc3ccccc3)c2)c1)S(C)(=O)=O,inactive
5,CC1Cc2ccccc2N1C(=O)COC(=O)/C=C/c1cccc(F)c1 (configuration not stated),inactive
6,CCOc1ccc2nc(SC3CC(=O)N(c4ccccc4)C3=O)sc2c1 (configuration not stated),inactive
7,CC1=NN(C(N)=S)C(=O)C1N=Nc1ccc(Cl)cc1Cl (configuration not stated),inactive
8,Cc1ccc(-c2nc3ccc(C(=O)O)cc3nc2-c2ccc(C)cc2)cc1,inactive
9,O=S(=O)(Nc1ccc2cn[nH]c2c1)c1cc(Br)ccc1Br,inactive
10,CCS(=O)(=O)c1ncc(Cl)c(C(=O)Nc2ccc(S(=O)(=O)N(C)c3ccccc3)cc2)n1,42.6 µM (active)
11,O=C(Nc1ncc(S(=O)(=O)c2ccc([N+](=O)[O-])cc2)s1)c1ccccc1F,inactive
12,CN(C)c1ccc(NC(=S)c2ccc3ccccc3n2)cc1,inactive
13,O=C(Nc1ncc(S(=O)(=O)c2ccc([N+](=O)[O-])cc2)s1)c1ccc2ccccc2c1,inactive
14,COc1ccc(-c2cc(-c3nc4ccccn4c3NCc3ccccc3)ccc2OC)cc1,9.53 µM (active)
15,O=C(Nc1ccc(SC(F)F)cc1)c1ccc2c(=O)n3c(nc2c1)CCC3,inactive
16,Cc1cc(OCC(=O)Nc2cccc(S(=O)(=O)N3CCCC3)c2)ccc1Cl,inactive
17,O=C(OCn1ncc(Cl)c(Cl)c1=O)c1cccc(C(F)(F)F)c1,inactive
18,COc1ccc(CNC(=O)C(c2ccco2)N(C(=O)c2snc(C(N)=O)c2N)c2cccc(OC)c2)cc1 (configuration not stated),13.5 µM (active)
19,Cc1cc(OCc2cc(C(=O)N(C)C(C)c3ccccn3)no2)cc(C)c1Cl (configuration not stated),inactive
20,COc1ccc(/C=N/n2c(SC)nnc(C(C)(C)C)c2=O)cc1,inactive
21,COc1cc(NC(=O)Cn2nc(C(F)(F)F)c(Br)c2C)cc([N+](=O)[O-])c1,inactive
22,O=C(Nc1ccccc1)c1nnsc1S(=O)(=O)c1ccc(Cl)cc1,inactive
23,CC(C)Cc1nc2oc3c(Cl)ncnc3c2c2c1CCC2,inactive
24,Cc1ccc(NC(=O)c2nc(S(=O)(=O)Cc3ccccc3C)ncc2Cl)cc1C,inactive
25,CCCCCCSc1nsc(NC(C)=O)n1,inactive
26,CC(C)c1ccccc1OCCNC(=O)c1cccnc1,inactive

row,Structure (SMILES),Potency
1,O=C(Nc1ncc(S(=O)(=O)c2ccc([N+](=O)[O-])cc2)s1)c1cccc2ccccc12,inactive
2,O=C(O)/C=C/c1ccc(S(=O)(=O)Nc2ccccc2C(=O)Nc2ccc(F)cc2)cc1,inactive
3,COc1ccc(S(=O)(=O)N2CCOC23CCN(C(=O)c2ccc(Cl)cc2Cl)CC3)cc1,inactive
4,Cc1ccc(C)c(N2CCN(C(=O)CCS(=O)(=O)c3ccc4c(c3)CCN4C(=O)C3CC3)CC2)c1,inactive
5,CC1=C/C(=N\OS(=O)(=O)c2ccccc2)C(C)=CC1=O,30.1 µM (active)
6,Cc1ncsc1CCOC(=O)C1C2CC3CC(C2)CC1C3 (configuration not stated),inactive
7,COc1ccc(S(=O)(=O)Nc2ccccc2C(=O)Nc2nc(-c3ccc(F)cc3)cs2)cc1OC,inactive
8,COc1ccccc1N1CCN(c2nc(C)nc3c2oc2ccccc23)CC1,inactive
9,Cc1ccc(C)c(N2CCN(C(=O)C(Cc3ccccc3)n3cccc3)CC2)c1 (configuration not stated),inactive
10,O=C(COC(=O)c1ccccc1C(=O)c1ccc(Cl)c([N+](=O)[O-])c1)NC1CCCCCC1,inactive
11,Cc1sc2ncnc(N3CCN(CCOc4ccc(Cl)cc4)CC3)c2c1C,inactive
12,O=C(COC(=O)c1cc(S(=O)(=O)N2CCOCC2)c(Cl)cc1Cl)c1ccc[nH]1,inactive
13,Cc1cc(-n2c(C)cc(C(=O)CSc3[nH]c(=O)cc(C(F)(F)F)c3C#N)c2C)no1,inactive
14,COc1ccc(CNC(=O)C(C)OC(=O)c2cccs2)cc1 (configuration not stated),inactive
15,Cc1cccc(/C=C/C(=O)c2cc(Br)ccc(=O)c2O)c1,inactive
16,O=C(Nc1nc2c(s1)CCCC2)c1ccc2ncsc2c1,inactive
17,COc1cc(/C=C(\C#N)c2ccccn2)ccc1OCc1ccc(Cl)cc1,inactive
18,COc1ccc(-n2ncc3c(N(C)C4CCCCC4)ncnc32)cc1,inactive
19,Nc1nc(SCC(=O)C23CC4CC(CC(C4)C2)C3)n[nH]1,inactive
20,C1=C(CCNc2ncnc3c2[nH]c2ccccc23)CCCC1,inactive
21,O=C(N1CCN=C1SCc1cccnc1)C12CC3CC(CC(C3)C1)C2,inactive
22,CCCSc1nsc(NC(=O)Nc2ccc(F)cc2F)n1,inactive
23,Clc1ccccc1CN(Cc1ccccc1)c1ncnc2nc[nH]c12,inactive
24,O=C(NC1C2CC3CC(C2)CC1C3)c1ccc2c(c1)OCO2 (configuration not stated),inactive
25,Cc1ccc2cccc(Oc3ncnc4scc(-c5ccccc5)c34)c2n1,inactive
26,O=C(COC(=O)c1ccccc1NS(=O)(=O)c1cccs1)NCC12CC3CC(CC(C3)C1)C2,inactive

row,Structure (SMILES),Potency
1,CCOC(=O)c1ccc(NC(=O)c2nc(S(=O)(=O)Cc3ccccc3)ncc2Cl)cc1,inactive
2,Cc1ccccc1NC(=O)c1cc2ccccn2n1,inactive
3,O=S(=O)(Nc1cccc(-c2cn3cccnc3n2)c1)c1ccc(-c2ccccc2)cc1,inactive
4,CCOc1ccccc1N1CCN(C(=O)CCCN2C(=O)c3cccc4cccc(c34)C2=O)CC1,inactive
5,CC(C)c1nnc(NC(=O)c2nc(S(=O)(=O)Cc3ccccc3F)ncc2Cl)s1,inactive
6,COC(=O)c1ccc(NC(=O)Nc2ccc(F)c(Cl)c2)cc1,inactive
7,O=C(CSc1nc2cc(Cl)c(Cl)cc2[nH]1)c1ccc2c(c1)OCO2,inactive
8,CCOc1cc(N2CCOCC2)c(OCC)cc1NC(=O)c1cccc(S(=O)(=O)N2CCOCC2)c1,inactive
9,Cc1cc(C(=O)CCl)c(C)n1CCc1ccccc1,inactive
10,COC(=O)c1ccc(C2N=C(c3cccs3)CC(c3ccccc3O)N2)cc1 (configuration not stated),inactive
11,O=C(CSc1ccc(F)cc1)N1CCC(c2nc3ccccc3s2)CC1,inactive
12,O=C(Nc1nc(-c2ccc(Cl)cc2Cl)cs1)c1ccc(OCC2CCCO2)cc1 (configuration not stated),inactive
13,O=Cc1c[nH]c2ccc(C(=O)c3ccccc3)cc12,inactive
14,CCCCCCSc1ccc(-c2nc3ccc(Cl)cn3c2NCCCC)cc1OC,inactive
15,O=C(Nc1ccc(Cl)c(S(=O)(=O)N2CCOCC2)c1)c1ccc(OCC2CCCO2)cc1 (configuration not stated),37.9 µM (active)
16,O=C(NC(Nc1nc2ccc([N+](=O)[O-])cc2s1)(C(F)(F)F)C(F)(F)F)c1cccnc1,inactive
17,COc1ccccc1C1CCN(c2cc(O)ccc2[N+](=O)[O-])CC1,inactive
18,CCOC(=O)c1sc(NC(=O)CSc2n[nH]c(-c3ccncc3)n2)c(C#N)c1C,inactive
19,CN(c1ccccc1)S(=O)(=O)c1ccc(NC(=O)c2nc(S(C)(=O)=O)ncc2Cl)cc1,30.1 µM (active)
20,CCCc1nnc(NC(=O)c2nc(S(=O)(=O)Cc3ccc(C)cc3)ncc2Cl)s1,inactive
21,CC1=NN(C(N)=S)C(=O)C1N=Nc1c(Br)cc(Br)cc1Br (configuration not stated),inactive
22,CCC(=O)NC1=C(Cl)C(=O)C(NC(=O)CC)=C(Cl)C1=O,30.1 µM (active)
23,Cc1c(C(=O)NCc2ccc3c(c2)OCO3)sc2nc(-c3ccccc3)cn12,inactive
24,COC(=O)c1c(NC(NC(C)=O)C(Cl)(Cl)Cl)sc2c1CCCC2 (configuration not stated),inactive
